Source: the supplement of paper PMC6555819

Experiments:
Experiment in all cases: PBM binding z-score (relative to random genomic background probes); higher = stronger binding; sequences stand for … in GC…GCGATTGACAGCGTAGAATGAAGG
[1] = tested on: FXR:RXRa (NR concentration 270 nM, RXRa partner concentration 90 nM)
How it was run: (§1)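 Random background probes are the reference for binding z-scores. These scores derive from regression-normalized fluorescence on custom Agilent 4×180K protein-binding microarrays incubated 1 h with ligand-free nuclear receptor dimers. Binding was detected with antibodies against each partner (one per run).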

[2] = tested on: LXRa:RXRa (NR concentration 270 nM, RXRa partner concentration 90 nM)
How it was run: as §1

[3] = tested on: LXRa homodimer (NR concentration 270 nM)
How it was run: as §1

[4] = tested on: LXRb:RXRa (NR concentration 270 nM, RXRa partner concentration 90 nM)
How it was run: as §1

[5] = tested on: LXRb homodimer (NR concentration 270 nM)
How it was run: as §1

[6] = tested on: PPARa:RXRa (NR concentration 270 nM, RXRa partner concentration 90 nM)
How it was run: as §1

[7] = tested on: PPARg:RXRa (NR concentration 180 nM, RXRa partner concentration 90 nM)
How it was run: as §1

[8] = tested on: PPARg:RXRa 270nM:90nM, anti-RXR (NR concentration 270 nM, RXRa partner concentration 90 nM)
How it was run: as §1

[9] = tested on: PPARg:RXRa 30nM:10nM, anti-RXR (NR concentration 30 nM, RXRa partner concentration 10 nM)
How it was run: as §1

[10] = tested on: PPARg:RXRa 90nM:30nM, anti-RXR (NR concentration 90 nM, RXRa partner concentration 30 nM)
How it was run: as §1

[11] = tested on: PPARg:RXRa DBDmut IVT, anti-RXR (DBD mutation: RXRa K156A/R161A, NR concentration 270 nM, RXRa partner concentration 90 nM)
How it was run: as §1

[12] = tested on: PPARg:RXRa IVT, anti-PPARg (NR concentration 270 nM, RXRa partner concentration 90 nM)
How it was run: as §1

[13] = tested on: PPARg DBDmut:RXRa IVT, anti-PPARg (DBD mutation: PPARg1 K132A/R137A, NR concentration 270 nM, RXRa partner concentration 90 nM)
How it was run: as §1

[14] = tested on: PPARg DBDmut IVT, anti-PPARg (DBD mutation: PPARg1 K132A/R137A, NR concentration 270 nM)
How it was run: as §1

[15] = tested on: PPARg homodimer (NR concentration 180 nM)
How it was run: as §1

[16] = tested on: PXR:RXRa (NR concentration 270 nM, RXRa partner concentration 90 nM)
How it was run: as §1

[17] = tested on: PXR homodimer (NR concentration 270 nM)
How it was run: as §1

[18] = tested on: RARa:RXR (NR concentration 270 nM, RXRa partner concentration 90 nM)
How it was run: as §1

[19] = tested on: RARa homodimer (NR concentration 270 nM)
How it was run: as §1

[20] = tested on: RARb:RXRa (NR concentration 270 nM, RXRa partner concentration 90 nM)
How it was run: as §1

Sequence	PBM binding z-score [1]	PBM binding z-score [2]	PBM binding z-score [3]	PBM binding z-score [4]	PBM binding z-score [5]	PBM binding z-score [6]	PBM binding z-score [7]	PBM binding z-score [8]	PBM binding z-score [9]	PBM binding z-score [10]	PBM binding z-score [11]	PBM binding z-score [12]	PBM binding z-score [13]	PBM binding z-score [14]	PBM binding z-score [15]	PBM binding z-score [16]	PBM binding z-score [17]	PBM binding z-score [18]	PBM binding z-score [19]	PBM binding z-score [20]
ATCGAAAGGTCGAAGGTGAGTATACCCACCCGAA	4.3	3.8	0.189	2.86	0.5	4.67	4.53	5.13	2.14	4.33	0.0439	2.38	0.373	0.686	1.04	2.96	-0.372	3.94	0.591	3.82
TAGCCCAGGTCATGGGCCAGTATACCACGCGAAC	5.49	3.68	0.403	2.34	-0.434	4.31	3.87	3.37	0.448	2.04	0.271	2.71	0.391	-0.431	0.53	2.24	-0.39	2.96	0.0198	3.78
TCCCGGAGGACACGAAGGTCAGAGCTTTCCAGAG	1.21	1.09	0.214	0.838	-1.26	1.81	0.359	1.33	1.5	1.41	0.961	0.734	-0.541	-1.41	1.3	1.73	0.166	1.95	-0.433	3.44
CGTCCAAGGTCAAGGTCAGTAAAAGAGACTCGAA	7.33	5.66	1.22	4.68	0.908	5.72	6.21	5.92	2.62	4.87	3.53	4.49	0.553	0.71	4.59	4.72	1.84	5	3.01	5.53
TCATATAGGTATAAGGTGAAAGTCGGTGTGGTAA	1.55	1.21	0.319	1.37	0.352	3.14	3.92	5.38	5.06	5.68	2.8	2.27	1.02	0.854	1.32	0.935	0.866	1.62	1.54	1.23
GATACAGGGTCAGCTAGAGGCCAGATTATGGAAA	4.25	2.85	-0.166	2.68	-0.373	4.42	3.59	3.18	0.899	1.88	0.866	2.23	0.547	-0.0092	1.91	3.24	-0.0885	4.03	0.518	4.12
GATACAGGGTCAAGGCCAGAGTGCGCGTATTGAT	6.68	4.01	0.0458	3.51	-0.343	5.4	5.81	5.34	2.09	4	2.75	4.1	0.884	0.0154	3.05	3.92	0.307	4.99	1.02	4.28
CGGCCAAGGTCAGAGAGGTCAGTGAATGCCGAGT	6.02	5.04	2.26	4.41	-0.527	4.79	3.72	4.34	0.655	2.75	3.09	3.49	-0.798	-1.36	3.78	5.99	12	5.43	1.18	5.21
GATACAGGGTCAAGGCCAAAGTACGCGTATTGAT	6.56	4.57	0.296	4.15	0.33	5.6	6.18	5.96	2.37	4.76	2.58	4.27	2.3	0.743	3.07	4.48	0.731	5.02	1.25	4.5
TCAGACAGGTGAAGTTAACTCAGGTACGCAGTCG	0.865	0.967	0.0333	0.725	-0.0783	1.17	0.534	2.18	3.93	2.75	2.34	0.646	0.282	-0.426	0.226	0.543	0.31	0.876	0.495	1.03
CCAGACAAGTGAGAAGGTAACTCAGCCTCGATTA	-0.1	0.185	0.265	0.312	0.105	-0.0657	0.295	-0.204	-0.274	-0.419	0.321	-0.293	-0.675	-0.316	1.29	-0.132	0.602	0.088	1.08	0.0534
ATCTCTAGGTAACCAAATTCAGTGAATGCCGAAC	0.306	0.196	0.385	0.283	0.743	0.476	0.6	0.634	0.182	0.59	3.66	2.72	0.888	0.995	0.658	0.0913	0.615	0.166	0.995	0.377
AGAATGAGGTTAAGATCAGGGAAACAGAATACAT	2.37	2.14	-0.0625	1.9	-0.0135	3.67	2.46	2.54	1.11	1.75	2.82	2.83	1.43	0.885	0.847	1.38	0.732	2.08	0.481	2.01
CGAACTAGGCCATCCAGGACAGTGAATACATTGA	-0.177	-0.379	-0.0398	-0.306	-0.512	1.64	2.39	1.71	0.404	1.19	6	5.51	0.953	0.808	0.048	-0.289	-0.148	0.254	0.507	0.809
